From PubChem BioAssay (EPA / NIEHS)
Values joined by “and” are separate entries in the source; they are usually repeats but may differ in a detail not shown here. Equal values may be shown once. Results filed as inconclusive are left out. The source holds several records for some structures; these can differ, active in one and inactive in another. Active and inactive are the calls of the source. The calls were made as follows, unless noted: active = hit-call score of the fitted dose curve at least 0.9, where 1 is the maximum; inactive = score below 0.9.

Legend:
[1] = read-out: Interleukin-1 alpha (IL1a), IL1A (gene 3552); experiment: BSK_LPS_IL1a: BioMAP Diversity Plus: LPS Assay for Interleukin-1 alpha (IL1a) Biomarker Activity (AID 2283080); details: primary human HUVEC with PBMC; actives raise or lower the signal
In short: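 Human umbilical vein endothelial cells co-cultured with PBMC and stimulated with LPS; IL-1a measured by ELISA 24 h after dosing. Bidirectional fitting against DMSO; cytotoxicity checked by SRB staining in parallel cultures.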

[2] = read-out: Monocyte Chemoattractant Protein-1 (MCP1), CCL2 (gene 6347); experiment: BSK_LPS_MCP1: BioMAP Diversity Plus: LPS Assay for Monocyte Chemoattractant Protein-1 (MCP1) Biomarker Activity (AID 2283081); details: primary human HUVEC with PBMC; actives raise or lower the signal;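 as to AC50: secreted MCP-1 protein quantified by ELISA in culture supernatant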
In short: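 Human umbilical vein endothelial cells co-cultured with PBMC, LPS-stimulated; secreted MCP-1 measured by ELISA 24 h after compound addition. Bidirectional curve fitting against DMSO baseline; SRB total-protein staining in parallel cultures for cytotoxicity.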

[3] = BSK_LPS_PGE2: BioMAP Diversity Plus: LPS Assay for Prostaglandin E2 (PGE2) Biomarker Activity (AID 2283082); details: primary human HUVEC with PBMC; actives raise or lower the signal;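 as to AC50: secreted prostaglandin E2 measured by ELISA in LPS-stimulated co-culture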
In short: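 HUVEC plus PBMC co-culture stimulated with LPS; secreted PGE2 quantified by ELISA 24 h after chemical dosing. Activity fitted bidirectionally against DMSO as negative control and baseline; parallel SRB total-protein staining served as cytotoxicity check.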

[4] = read-out: Macrophage colony-stimulating factor (MCSF), CSF1 (gene 1435); experiment: BSK_LPS_MCSF: BioMAP Diversity Plus: LPS Assay for Macrophage colony-stimulating factor (MCSF) Biomarker Activity (AID 2283083); details: primary human HUVEC with PBMC; actives raise or lower the signal
In short: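 HUVEC–PBMC co-culture, M-CSF measured by ELISA 24 h after chemical dosing. Fitted in both directions relative to DMSO as negative control; overt cytotoxicity assessed by SRB total-protein staining in parallel cultures.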

[5] = read-out: Tissue Factor, F3 (gene 2152); experiment: BSK_LPS_TissueFactor: BioMAP Diversity Plus: LPS Assay for Tissue Factor Biomarker Activity (AID 2283084); details: primary human HUVEC with PBMC; actives raise or lower the signal
In short: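 Human umbilical vein endothelial cells co-cultured with PBMC were dosed with compound. Cell-surface CD142 was measured by ELISA 24 h later. Activity was fitted bidirectionally against DMSO, with SRB total-protein staining in parallel cultures for cytotoxicity.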

[6] = read-out: Tumor necrosis factor (Homo sapiens) (UniProt P01375); experiment: BSK_LPS_TNFa: BioMAP Diversity Plus: LPS Assay for Tumour Necrosis Factor alpha (TNFa) Biomarker Activity (AID 2283085); details: primary human HUVEC with PBMC; actives raise or lower the signal
In short: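 Human umbilical vein endothelial cells co-cultured with PBMC were exposed to test chemical and TNFa measured by ELISA 24 h after dosing. Bidirectional curve fitting was done relative to DMSO as negative control and baseline.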

[7] = read-out: Vascular cell adhesion molecule 1 (VCAM1), VCAM1 (gene 7412); experiment: BSK_LPS_VCAM1: BioMAP Diversity Plus: LPS Assay for Vascular cell adhesion molecule 1 (VCAM1) Biomarker Activity (AID 2283086); details: primary human HUVEC with PBMC; actives raise or lower the signal
In short: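 Human umbilical vein endothelial cells co-cultured with peripheral blood mononuclear cells under LPS stimulation were exposed to test chemical for 24 h. VCAM-1 levels were then measured by ELISA, with bidirectional curve fitting relative to DMSO as negative control and baseline.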

CD38, CD38 (gene 952) = experiment: BSK_SAg_CD38: BioMAP Diversity Plus: SAg Assay for CD38 Biomarker Activity (AID 2283087); details: primary human HUVEC with PBMC; actives raise or lower the signal
In short: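 Fluorescence ELISA of cell-surface CD38 served as the read-out, with either increase or decrease fitted against DMSO controls. Cells were a human umbilical vein endothelium plus PBMC co-culture under SEB/TSST-1 stimulation, measured 24 h after dosing.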

CD40, CD40 (gene 958) = experiment: BSK_SAg_CD40: BioMAP Diversity Plus: SAg Assay for CD40 Biomarker Activity (AID 2283088); details: primary human HUVEC with PBMC; actives raise or lower the signal
In short: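 HUVEC plus PBMC co-culture, superantigen-activated, with CD40 read by ELISA 24 h after dosing. Curves fitted in both directions against DMSO. Overt cytotoxicity checked by parallel SRB total-protein staining.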

CD69, CD69 (gene 969) = experiment: BSK_SAg_CD69: BioMAP Diversity Plus: SAg Assay for CD69 Biomarker Activity (AID 2283089); details: primary human HUVEC with PBMC; actives raise or lower the signal;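 as to AC50: cell surface CD69 protein quantified by ELISA with fluorescence detection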
In short: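 ELISA, fluorescence read-out: CD69 on human umbilical vein endothelial cell + PBMC co-culture, 24 h post-dosing. Gain or loss of signal fitted bidirectionally against DMSO baseline.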

[8] = read-out: Monocyte Chemoattractant Protein-1 (MCP1), CCL2 (gene 6347); experiment: BSK_SAg_MCP1: BioMAP Diversity Plus: SAg Assay for Monocyte Chemoattractant Protein-1 (MCP1) Biomarker Activity (AID 2283090); details: primary human HUVEC with PBMC; actives raise or lower the signal
In short: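 MCP-1 levels in the endothelial–PBMC SAg co-culture were quantified by ELISA at 24 h post-dosing; both increases and decreases versus DMSO scored. Cytotoxicity monitored by SRB total protein in parallel cultures.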

[9] = read-out: E-selectin (Homo sapiens) (UniProt P16581); experiment: BSK_SAg_Eselectin: BioMAP Diversity Plus: SAg Assay for Eselectin Biomarker Activity (AID 2283091); details: primary human HUVEC with PBMC; actives raise or lower the signal
In short: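 Human umbilical vein endothelial cells co-cultured with peripheral blood mononuclear cells, SAg system. E-selectin is measured by ELISA 24 h after dosing and fitted bidirectionally against DMSO. Cytotoxicity is checked by SRB staining of parallel cultures.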

[10] = BSK_SAg_PBMCCytotoxicity: PBMC Cytotoxicity Assessment in the BioMAP Diversity Plus: SAg Assay (AID 2283093); details: primary human HUVEC with PBMC;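 also: PBMC viability measured as Alamar Blue reduction fluorescence at 546/580 nm; fitted both ways against DMSO so a hit may be loss or gain of signal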;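 as to AC50: PBMC superantigen activated with SEB plus TSST-1 one hour after compound addition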
In short: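 Human umbilical vein endothelial cells co-cultured with PBMC; PBMC (75,000/well) pre-treated with compound 1 h, then activated with SEB and TSST-1 (20 ng/mL final each) for 90 h. Alamar Blue added 6 h, fluorescence 546/580 nm; bidirectional fit versus DMSO.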

[11] = read-out: Interleukin-8 (IL8), CXCL8 (gene 3576); experiment: BSK_SAg_IL8: BioMAP Diversity Plus: SAg Assay for Interleukin-8 (IL8) Biomarker Activity (AID 2283094); details: primary human HUVEC with PBMC; actives raise or lower the signal
In short: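 Human umbilical vein endothelial cells co-cultured with peripheral blood mononuclear cells; IL-8 measured by ELISA 24 h after chemical dosing. Bidirectional concentration-response fitting used DMSO as negative control and activity baseline.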

[12] = BSK_SAg_Proliferation: Cell Proliferation Assessment in the BioMAP Diversity Plus: SAg Assay (AID 2283095); details: primary human HUVEC with PBMC;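 also: relative cell number as total protein by SRB absorbance in sub-confluent culture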
In short: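 Human umbilical vein endothelial cells co-cultured with peripheral blood mononuclear cells; total protein measured by sulforhodamine B staining (0.1% SRB after 10% TCA fixation), absorbance at 560 nm, at 96 h. Bidirectional fit against DMSO baseline.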

[13] = BSK_SAg_SRB: Viability Assessment in the BioMAP Diversity Plus: SAg Assay (AID 2283096); details: primary human HUVEC with PBMC;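 also: cells read one day after compound addition; hits may be either gain or loss of signal compared with DMSO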
In short: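 Endothelial/PBMC primary human co-culture; compound 24 h; fix 10% TCA, stain 0.1% SRB, A560; protein content as cytotoxicity proxy; bidirectional curve fit, DMSO = baseline.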

[14] = target: human CYP2D6, CYP2D6 (gene 1565) (UniProt P10635); experiment: NVS_ADME_hCYP2D6: NovaScreen (NVS) CYP450-related Enzyme Activity (ADME) Assay for human CYP2D6 (AID 2283107; active = hit-call score of the fitted dose curve at least 0.9, where 1 is the maximum)
In short: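 Cell-free assay using recombinant human CYP2D6 expressed in insect cells, with a fluorogenic substrate read after 1 h. Primary screen in duplicate at 10 uM; actives followed up in concentration series. Loss of signal fitted relative to acetonitrile.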

[15] = target: human CYP19A1, CYP19A1 (gene 1588) (UniProt P11511); experiment: NVS_ADME_hCYP19A1: NovaScreen (NVS) CYP450-related Enzyme Activity (ADME) Assay for human CYP19A1 (AID 2283098; active = hit-call score of the fitted dose curve at least 0.9, where 1 is the maximum)
In short: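 Cell-free enzyme assay with recombinant protein and a specific fluorogenic substrate, read by fluorescence intensity 0.5 h after dosing. Primary screen ran in duplicate at 10 uM; actives were retested in concentration series. Loss of signal versus acetonitrile baseline.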

[16] = target: Cytochrome P450 2C19 (Homo sapiens) (UniProt P33261); experiment: NVS_ADME_hCYP2C19: NovaScreen (NVS) CYP450-related Enzyme Activity (ADME) Assay for human CYP2C19 (AID 2283113; active = hit-call score of the fitted dose curve at least 0.9, where 1 is the maximum;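 also: potency for inhibition seen as loss of fluorescent signal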)
In short: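 Cell-free recombinant human CYP2C19 from insect cells, fluorescent substrate; activity read by fluorescence intensity 1 h after dosing. Primary screen in duplicate at 10 uM; actives retested in concentration series. Signal loss versus acetonitrile negative control.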

Measured: AC50

Sequence of E-selectin (Homo sapiens) (P16581 whole entry, looked up): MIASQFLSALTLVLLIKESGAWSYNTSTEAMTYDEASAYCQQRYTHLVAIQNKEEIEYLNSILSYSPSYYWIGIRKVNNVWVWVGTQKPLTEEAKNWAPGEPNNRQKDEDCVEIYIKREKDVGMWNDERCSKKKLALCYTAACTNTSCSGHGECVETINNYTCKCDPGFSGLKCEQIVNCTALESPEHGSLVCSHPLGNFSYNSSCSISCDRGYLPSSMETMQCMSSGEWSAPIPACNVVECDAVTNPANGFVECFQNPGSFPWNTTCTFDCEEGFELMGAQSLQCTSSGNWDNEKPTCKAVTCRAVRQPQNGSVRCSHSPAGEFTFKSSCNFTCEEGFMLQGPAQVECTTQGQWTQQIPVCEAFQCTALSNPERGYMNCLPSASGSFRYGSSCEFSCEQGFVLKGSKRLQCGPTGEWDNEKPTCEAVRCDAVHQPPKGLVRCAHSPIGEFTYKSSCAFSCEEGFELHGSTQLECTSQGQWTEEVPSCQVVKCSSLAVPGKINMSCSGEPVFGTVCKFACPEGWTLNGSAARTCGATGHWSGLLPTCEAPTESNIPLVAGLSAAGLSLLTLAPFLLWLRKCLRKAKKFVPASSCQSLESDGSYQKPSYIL
Sequence of Tumor necrosis factor (Homo sapiens) (P01375 whole entry, looked up): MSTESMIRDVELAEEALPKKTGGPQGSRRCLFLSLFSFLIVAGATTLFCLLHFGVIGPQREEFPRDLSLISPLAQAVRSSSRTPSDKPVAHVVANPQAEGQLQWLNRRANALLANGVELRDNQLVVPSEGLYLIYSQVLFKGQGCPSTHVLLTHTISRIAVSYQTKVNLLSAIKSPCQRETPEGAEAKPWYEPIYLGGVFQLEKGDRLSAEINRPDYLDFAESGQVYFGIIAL
Sequence of human CYP2D6, CYP2D6 (gene 1565) (P10635 whole entry, looked up): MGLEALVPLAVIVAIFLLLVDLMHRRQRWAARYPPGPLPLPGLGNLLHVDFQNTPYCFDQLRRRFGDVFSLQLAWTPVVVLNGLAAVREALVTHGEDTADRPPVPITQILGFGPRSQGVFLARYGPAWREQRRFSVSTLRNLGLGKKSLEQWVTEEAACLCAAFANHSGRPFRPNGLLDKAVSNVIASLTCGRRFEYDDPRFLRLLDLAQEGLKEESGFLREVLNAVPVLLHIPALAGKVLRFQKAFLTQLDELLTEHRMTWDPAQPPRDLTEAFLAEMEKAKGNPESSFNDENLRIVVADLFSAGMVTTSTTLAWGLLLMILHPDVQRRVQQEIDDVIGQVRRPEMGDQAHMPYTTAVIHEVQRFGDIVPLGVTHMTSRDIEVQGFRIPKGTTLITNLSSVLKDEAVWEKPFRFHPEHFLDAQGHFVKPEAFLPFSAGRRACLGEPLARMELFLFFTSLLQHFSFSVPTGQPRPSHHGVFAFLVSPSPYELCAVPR
Sequence of human CYP19A1, CYP19A1 (gene 1588) (P11511 whole entry, looked up): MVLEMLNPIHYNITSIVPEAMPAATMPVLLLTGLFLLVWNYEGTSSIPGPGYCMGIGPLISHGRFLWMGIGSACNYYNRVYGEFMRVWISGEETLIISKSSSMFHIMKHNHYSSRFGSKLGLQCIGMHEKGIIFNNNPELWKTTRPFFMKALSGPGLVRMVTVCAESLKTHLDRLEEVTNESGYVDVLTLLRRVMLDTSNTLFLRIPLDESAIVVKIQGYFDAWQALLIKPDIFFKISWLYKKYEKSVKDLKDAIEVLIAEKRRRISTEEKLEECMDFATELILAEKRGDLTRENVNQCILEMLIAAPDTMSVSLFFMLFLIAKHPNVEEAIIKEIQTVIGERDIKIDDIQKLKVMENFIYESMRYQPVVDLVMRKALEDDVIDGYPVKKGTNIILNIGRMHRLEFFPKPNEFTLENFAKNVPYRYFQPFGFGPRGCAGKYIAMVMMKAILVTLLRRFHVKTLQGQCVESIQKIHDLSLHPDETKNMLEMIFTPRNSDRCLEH

N#[N+]c1ccc2c(S(=O)(=O)[O-])cccc2c1O
active: [14] 3.97 µM
not listed: [15] | [16]
inactive: all other assays above

c1ccc2c(c1)ccc1cc3c(ccc4ccccc43)cc12
active: [5] 0.0342 µM
inactive: [1] | [2] | [3] | [4] | [5] | [6] | [7] | CD38, CD38 (gene 952) | CD40, CD40 (gene 958) | CD69, CD69 (gene 969) | [8] | [9] | [10] | [11] | [12] | [13]

CCCCCCCC/C=C\CCCCCCCC(=O)O
inactive: [15]

Nc1ccc(N)c(Cl)c1
active: [1] 4.62 µM and 33.4 µM | [2] 32.7 µM and 32.2 µM | [3] 20 µM and 13 µM | [4] 8.8 µM and 15.4 µM | [5] 3.97 µM and 3.44 µM | [6] 11.6 µM | [7] 5.43 µM and 5.78 µM | CD38, CD38 (gene 952) 15.9 µM | CD40, CD40 (gene 958) 26.4 µM and 21.7 µM | CD69, CD69 (gene 969) 22.9 µM and 18.4 µM | [8] 30.8 µM and 31.3 µM | [9] 19.4 µM and 22.2 µM | [10] 16.4 µM and 15.4 µM | [11] 30.8 µM | [12] 14.8 µM and 12.7 µM | [13] 27.7 µM
inactive: [6] | [11]

CCCCC(CC)COCC1CO1 (configuration not stated)
not listed: [14] | [15] | [16]
inactive: all other assays above

COc1ccc2nc(N)sc2c1
active: [16] 0.319 µM
not listed: [14] | [15]
inactive: all other assays above

CCCCCCCCc1ccc(Nc2ccc(CCCCCCCC)cc2)cc1
active: [9] 0.0731 µM
not listed: [14] | [15] | [16]
inactive: all other assays above

C=CC=CC=CCCCCC
active: [12] 6.71 µM
not listed: [14] | [15] | [16]
inactive: all other assays above

O=C(Cl)c1cc(C(=O)Cl)cc(C(=O)Cl)c1
active: [1] 31 µM | [2] 29.9 µM | [4] 31.1 µM | [5] 33 µM | [6] 36.7 µM | [7] 27.8 µM | CD38, CD38 (gene 952) 28.9 µM | CD40, CD40 (gene 958) 30.3 µM | CD69, CD69 (gene 969) 31.9 µM | [8] 29.1 µM | [9] 36.6 µM | [10] 12.6 µM | [11] 20 µM | [12] 12.7 µM | [13] 30.7 µM
inactive: [3]

CCCCC(CC)COC(=O)c1ccccc1O (configuration not stated)
active: [7] 10 µM | [10] 18.4 µM | [12] 17.8 µM
not listed: [14] | [15] | [16]
inactive: all other assays above

S=C(NC1CCCCC1)NC1CCCCC1
not listed: [14] | [15] | [16]
inactive: all other assays above

CCCCC/C=C\C/C=C\CCCCCCCC(=O)OC
inactive: [3] | [8] | [13]
active: [1] 31.8 µM | [2] 37.1 µM | [4] 32.5 µM | [5] 20 µM | [6] 36.1 µM | [7] 30 µM | CD38, CD38 (gene 952) 28.4 µM | CD40, CD40 (gene 958) 20 µM | [9] 30.9 µM | [10] 23.2 µM | [11] 27.8 µM | [12] 13.1 µM | [16] 6.47 µM
